Screening results deposited in PubChem BioAssay by National Center for Advancing Translational Sciences (NCATS).
Shown are actives, neighbours in structure and some others; about 0.92% of the full set was active somewhere.
BLM inh – Bloom syndrome helicase (human) inhibition; P54132; recombinant BLM DNA unwinding, fluorescence dequenching; Potency, µM (doses to about 56.1 µM), for the others: at the top dose activity change, negative = inhibition, usual class: inhibitors; actives 0.2% (n = 350,000); AID 2528;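 further: plate controls were vehicle for no effect and no enzyme for full effect; nearly all actives have a fitted effect of over 35% in size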
TDP1 inh – blocks human tyrosyl-DNA phosphodiesterase 1. Q9NUW8. recombinant TDP1, AlphaScreen DNA substrate cleavage. Potency, µM (highest dose often 130 µM), for the others: at the highest dose activity change, negative = inhibition, hits mostly inhibitors. actives 0.28% (n = 350,000). AID 485290; further: nearly all actives have a fitted effect of over 40% in size
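Compounds were preincubated with Tdp1 (1 nM final) for 15 min at room temperature before substrate (15 nM final) started a 5 min reaction; beads (10 ug/ml final) were then added for 10 min before AlphaScreen detection.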
RECQ1 inh-1 – inhibitors of human RECQ1 DNA helicase. P46063. RECQ1 DNA unwinding, red fluorescence kinetic read. Potency, µM (top dose mostly 57.3 µM), for inactives: at the top dose activity, negative = inhibition, actives largely listed as inhibitors. actives 0.54% (n = 240,000). AID 2549;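 further: plate controls were vehicle for no effect and no enzyme for full effect; nearly all actives have a fitted effect of over 30% in size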
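RECQ1T1 50 nM; forked duplex (20 bp + 30-nt ss tails) 200 nM, ATP 2 mM final; pH 8.0, 2 mM MgCl2, 2.5 ug/ml poly(dI-dC); 15 min compound preincubation; discontinuous kinetic read over 2 h at RT.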
FEN1 inh – human FEN1 inhibition; actives 0.35% (n = 390,000); Recombinant FEN1 flap cleavage, fluorescence, 15 min; P39748; Potency, µM (top dose mostly 114 µM), for the others: at the highest dose activity change, negative = inhibition, actives largely listed as inhibitors; further: nearly all actives have a fitted effect of over 65% in size
Target sequence (P39748 whole entry, looked up): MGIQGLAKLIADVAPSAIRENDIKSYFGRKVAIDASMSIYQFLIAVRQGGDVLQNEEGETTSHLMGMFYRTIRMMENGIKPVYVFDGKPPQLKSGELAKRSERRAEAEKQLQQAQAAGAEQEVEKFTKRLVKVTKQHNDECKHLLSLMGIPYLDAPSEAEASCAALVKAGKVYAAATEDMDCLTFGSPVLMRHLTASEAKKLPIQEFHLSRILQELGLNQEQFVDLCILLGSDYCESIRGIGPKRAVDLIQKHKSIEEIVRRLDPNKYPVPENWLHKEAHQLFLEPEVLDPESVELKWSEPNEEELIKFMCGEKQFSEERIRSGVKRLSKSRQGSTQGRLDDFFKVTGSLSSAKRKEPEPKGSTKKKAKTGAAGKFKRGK
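Recombinant FEN1 (10 nM) was preincubated with pin-transferred compounds for 15 min at room temperature, then flap DNA substrate (50 nM final) was added. Plates were read at 0 and 15 min, and normalized concentration–response data were fitted to a four-parameter Hill equation.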
APE1 inh-1 – blocks human APE1 abasic DNA cleavage; recombinant APE1, TAMRA/BHQ-2 abasic DNA cleavage fluorescence; P27695; Potency, µM (series often up to 65.8 µM), inactives show top-dose activity change, negative = inhibition, most hits filed as inhibitors; actives 0.35% (n = 350,000);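 further: plate controls were vehicle for no effect and reference inhibitor for full effect; nearly all actives have a fitted effect of over 55% in size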
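Activity was derived from the fluorescence gain between first and third kinetic reads (60 s intervals, ex 525/em 598 nm) after 50 nM THF-abasic TAMRA/BHQ-2 duplex was added to 0.75 nM APE1 preincubated 15 min with compound.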
APE1 dye cs – DNA dye displacement counter-screen activity; shares compounds with APE1 inh-1; DNA fluorescent dye displacement counterscreen, fluorescence; Potency, µM (titrated, usually from 28.5 µM), for the others: top-dose activity change, negative = inhibition, actives largely listed as inhibitors; actives 7% (n = 480);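 further: loss of thiazole orange fluorescence as the dye is displaced from duplex DNA; 0% = ThO with dsDNA and no compound and -100% = ThO without dsDNA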
EndoIV counter – counter-screen for APE1 inhibitors: inhibitors of E. coli endonuclease IV | actives 4% (n = 560) | shares compounds with APE1 inh-1 | E. coli Endo IV, fluorogenic AP-site DNA cleavage | Potency, µM (series often up to 27.1 µM), inactives show top-dose activity change, negative = inhibition, usual class: inhibitors;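 further: plate controls were uninhibited enzyme wells for no effect and no enzyme buffer wells for full effect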
APE1 inh-2 – confirmation of inhibitors of human APE1 endonuclease; shares compounds with APE1 inh-1; Potency, µM (highest dose often 57.1 µM), without a hit: at the top dose activity change, negative = inhibition, most hits filed as inhibitors; AID 2572; actives 44% (n = 750); purified APE1, fluorogenic abasic-site DNA cleavage; further: nearly all actives have a fitted effect of over 30% in size
APE1 FP – compounds that displace a DNA probe from human APE1; actives 7% (n = 480); shares compounds with APE1 inh-1; Potency, µM (doses to about 28.5 µM), for inactives: top-dose activity, negative = inhibition, most hits filed as inhibitors; APE1 binding to TAMRA-labelled double-stranded DNA, fluorescence polarization displacement
RECQ1 conf – confirmation of human RECQ1 helicase inhibitors. Potency, µM (highest dose often 229 µM), inactives show at the top dose activity change, negative = inhibition, actives largely listed as inhibitors. actives 28% (n = 610). RECQ1 helicase DNA unwinding, fluorescence. AID 2708. shares compounds with RECQ1 inh-1; further: nearly all actives have a fitted effect of over 45% in size
ADP FP counter – displaces ADP in a fluorescence polarization counter-screen for RECQ1 hits. AID 2711. Potency, µM (highest dose often 228 µM), for inactives: top-dose activity change, negative = inhibition, usual class: inhibitors. shares compounds with RECQ1 inh-1. actives 27% (n = 530). ADP fluorescence polarization displacement counterscreen; further: nearly all actives have a fitted effect of over 45% in size
RECQ1 inh-2 – blocks human RECQ1 DNA unwinding | shares compounds with RECQ1 inh-1 | recombinant RECQ1 DNA unwinding, red fluorescence | Potency, µM (titrated, usually from 119 µM), without a hit: top-dose activity, negative = inhibition, actives largely listed as inhibitors | actives 15% (n = 1,100) | AID 504841; further: nearly all actives have a fitted effect of over 50% in size
An asterisk follows results filed as active; i = inactive; ? = inconclusive; / = no result shown; [ ] = remark or other dose. The call rests on the fitted dose curve; in most records, active means well fitted curve in the direction sought with a large enough effect; inconclusive means small, poorly fitted or top-dose-only effect, or another doubt; inactive means no such curve, though single readings can be large; an effect the other way counts as inactive or inconclusive. Unless noted, on the % scale 0 is the no-effect control and ±100 the full control effect; potency means the concentration at half of the fitted maximal effect.

SMILES | BLM inh | TDP1 inh | RECQ1 inh-1 | FEN1 inh | APE1 inh-1 | APE1 dye cs | EndoIV counter | APE1 inh-2 | APE1 FP | RECQ1 inh-2 | others
COc1ccc2c(c1)c(=O)oc1cc(OCC(=O)N3CCc4ccccc4C3)ccc12 | -19.1% | 12.6µM* | 14.1µM* | -8.8% | 10µM* | -3.1% | ? | 3.98µM* | -28.7% | ? | RECQ1 conf=-7.1%[114 µM];ADP FP counter=0.3%[91.9 µM]
C=C(CO)C1Cc2cc(C(C)=O)ccc2O1 (configuration not stated) | -6.9% | / | ? | ? | 20µM* | 1.9% | 7.6% | 10µM* | -36.9% | ?
C=C(CC[C@]12OC(C(=O)O)C(O)(C(=O)O)C(C(=O)O)(O1)C(OC(=O)/C=C/[C@@H](C)C[C@@H](C)CC)C2O)[C@@H](OC(C)=O)[C@H](C)Cc1ccccc1 (some centres not stated) | / | / | / | -1.4% | / | / | / | / | / | /
COc1ccc(N=C2NC(=O)/C(=C\c3ccco3)S2)cc1 | ? | 0.0% | 15.8µM* | -16.3% | 7.94µM* | -11.9% | 9.5% | 12.6µM* | -5.3% | ? | RECQ1 conf=?;ADP FP counter=-13.5%[91.9 µM]
CC(=O)NC1=NC(=O)/C(=C/c2cc(C)n(-c3cccc(C(=O)O)c3)c2C)S1 | -4.3% | 3.55µM* | ? | 50.1µM* | 3.55µM* | 9.9% | -1.1% | 4.47µM* | ? | 20µM*
COc1ccc(Cc2nnc(NC(=O)Cc3cccs3)s2)cc1OC | ? | / | 20µM* | -19.4% | 28.2µM* | ? | 35.6% | 2µM* | -16.8% | ?
Cc1ccc(CNC(=O)CCS(=O)(=O)c2ccc(Br)cc2)cc1 | -17.2% | 11.2µM* | ? | -4.0% | ? | / | / | ? | / | ?
Cc1ccc(CNC(=O)CCNC(=O)c2ccco2)cc1 | -0.4% | -2.9% | 6.2% | -8.4% | ? | -1.7% | 0.4% | ? | -7.0% | /
CCN(CC)Cc1c(O)c(Cl)cc2c(C)cc(=O)oc12 | -21.0% | 12.6µM* | ? | -7.4% | 12.6µM* | 7.7% | -7.9% | 28.2µM* | -43.6% | 56.2µM*
Cn1c(N)c(C(=O)COC(=O)CC(NC(=O)c2ccccc2Cl)c2ccccc2)c(=O)n(C)c1=O (configuration not stated) | -1.7% | 2.5% | -14.0% | 3.7% | -0.2% | / | / | / | / | / | RECQ1 conf=7.6%;ADP FP counter=3.5%
CC1(C)Cc2c(sc3[nH]c(=S)n(Cc4ccco4)c(=O)c23)CO1 | -8.8% | / | ? | -15.4% | 35.5µM* | -7.1% | 7.8% | -4.6%[24.4 µM] | ? | 0.6%
CN1C(=O)S/C(=C/c2cccn2-c2cccc(C(=O)O)c2)C1=O | -0.8% | / | 1.0% | -21.7% | ? | ? | 0.7% | ? | ? | /
COC(=O)c1c(NC(=O)/C=C/C(=O)O)sc(C)c1-c1ccc(C(C)C)cc1 | -5.1% | 5.5% | ? | -0.7% | -3.3% | / | / | / | / | -44.6%
Cc1ccc(-c2csc(NC(=O)C3=NN(c4ccccc4)C(=O)CC3)n2)cc1 | -5.8% | 3.4% | ? | -12.5% | 9.3% | / | / | / | / | -13.3%
